PubChem BioAssay (NCATS)
Records with an inconclusive call do not appear. The source made the active and inactive calls. Calls come from the whole dose curve; as a rule, active = well fitted curve in the direction sought with a large enough effect; inconclusive = small, poorly fitted or top-dose-only effect, or another doubt; inactive = no such curve, though single readings can be large; an effect the other way counts as inactive or inconclusive.

Assays:
[1] = qHTS assay for measurement of the activity of small molecule inhibitors on Zika virus induced Caspase-3 activity in human iPSC derived neural progenitor cells (hNPCs) (AID 1224857); note: nearly all actives have a fitted effect of over 65% in size
In short: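 After overnight (16–20 h) culture at 350 cells/well, hNPCs get compound, then ZIKV 2 FFU/cell one hour later. Six hours on, Caspase-Glo 3/7 is added and luminescence measured.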

[2] = qHTS assay for measurement of the activity of small molecule inhibitors on Zika virus induced Caspase-3 activity in human astrocytoma cells (AID 1224859)
In short: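 Inhibition of Zika-induced caspase-3/7 activity: SNB-19 cells, 1 h compound pretreatment, ZIKV 2 FFU/cell for 6 h at 37 C, Caspase-Glo luminescence read-out.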

[3] = qHTS assay to identify small molecule inhibitors of chordoma cells - UCH-1 (AID 1259355); note: nearly all actives have a fitted effect of over 55% in size
In short: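 Luminescent ATP read-out (CellTiter-Glo, 30min at room temperature) measured viability of UCH-1 cells exposed for 48hr to test drugs at 15 concentrations, co-dosed with a five-agent combination of auranofin, camptothecin, doxorubicin, rubitecan and topotecan.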

[4] = qHTS assay to identify small molecule inhibitors of chordoma cells - UCH-2 (AID 1259356); note: series mostly up to about 46 µM
[5] = P-glycoprotein substrates identified in KB-8-5-11 adenocarcinoma cell line, qHTS therapeutic library screen (AID 1346987); details: outcome: dose series up to 44.5 µM; note: series mostly up to about 44 µM; nearly all actives have a fitted effect of over 65% in size
In short: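 KB-8-5-11: colchicine-selected sub-line of KB-3-1 over-expressing P-gp; assay medium lacked colchicine. 72 h drug exposure at 37 degree C, CellTiter-Glo.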

[6] = NS1 protein of Zika virus - qHTS assay to identify small molecule inhibitors in human HEK 293 cells (AID 1347053); note: series mostly up to about 46 µM; nearly all actives have a fitted effect of over 55% in size
In short: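 Inhibition of NS1 expression was scored in HEK 293 cells given compound 1 h ahead of MR766 virus (MOI = 0.5). Following 24 h at 37 C, two anti-NS1 antibodies generated a TR-FRET signal, scaled between uninfected and infected controls.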

[7] = qHTS of pediatric cancer cell lines to identify multiple opportunities for drug repurposing: Primary screen for TC32 cells (AID 1347089); note: nearly all actives have a fitted effect of over 60% in size
In short: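 qHTS, TC32, 48 h drug treatment, CellTiter-Glo luminescence as a proxy for metabolically active cells; primary top concentration 46 µM (MIPE 11-pt, NPC 8-pt); confirmatory 11-pt.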

[8] = qHTS of pediatric cancer cell lines to identify multiple opportunities for drug repurposing: Primary screen for DAOY cells (AID 1347090); note: series mostly up to about 46 µM; nearly all actives have a fitted effect of over 55% in size
In short: (§1)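 Eight- or eleven-point concentration series, 48 h treatment at 37 degrees C in growth media; readout CellTiter-Glo luminescence. Potency and efficacy were taken from the concentration-response curves.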

[9] = qHTS of pediatric cancer cell lines to identify multiple opportunities for drug repurposing: Primary screen for SJ-GBM2 cells (AID 1347091)
In short: as §1

[10] = qHTS of pediatric cancer cell lines to identify multiple opportunities for drug repurposing: Primary screen for A673 cells (AID 1347092); note: nearly all actives have a fitted effect of over 45% in size
In short: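 Luminescence from CellTiter-Glo, taken after 15 min at room temperature, served as the proxy for metabolically active cells following 48 h treatment. Both potency and efficacy were taken from curves fitted to the titration data.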

[11] = qHTS of pediatric cancer cell lines to identify multiple opportunities for drug repurposing: Primary screen for SK-N-MC cells (AID 1347093); note: series mostly up to about 46 µM
In short: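 Metabolically active cells were quantified by ATP-dependent luminescence (CellTiter-Glo, 15 min at room temperature) following 48 h treatment. Cells had been plated at 500-1,000 per well and settled for 5 h beforehand.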

[12] = qHTS of pediatric cancer cell lines to identify multiple opportunities for drug repurposing: Primary screen for BT-37 cells (AID 1347094); note: series mostly up to about 57 µM
In short: (§2)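 Phenotypic viability qHTS, 48 h compound exposure, CellTiter-Glo luminescence read-out; multi-concentration dosing so that potency and efficacy derive directly from the primary screen's curves.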

[13] = qHTS of pediatric cancer cell lines to identify multiple opportunities for drug repurposing: Primary screen for NB-EBc1 cells (AID 1347095)
In short: as §2

[14] = qHTS of pediatric cancer cell lines to identify multiple opportunities for drug repurposing: Primary screen for U-2 OS cells (AID 1347096); note: nearly all actives have a fitted effect of over 50% in size
In short: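 Cells (500-1,000/well) in growth media were settled 5 h at 37 degrees C, then given compounds for 48 h. Viability was read as CellTiter-Glo luminescence. Primary runs used MIPE at 11 points (0.78 nM-46 µM) and NPC at 8 points (0.59 nM-46 µM); follow-ups used 11 points.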

[15] = qHTS of pediatric cancer cell lines to identify multiple opportunities for drug repurposing: Primary screen for Saos-2 cells (AID 1347097); note: nearly all actives have a fitted effect of over 40% in size
In short: as §2

[16] = qHTS of pediatric cancer cell lines to identify multiple opportunities for drug repurposing: Primary screen for SK-N-SH cells (AID 1347098);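 note: DMSO served as neutral control and bortezomib at 2.3 µM as positive control; nearly all actives have a fitted effect of over 65% in size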
In short: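 Cells (500-1,000/well) rested 5 h, then received compounds for 48 h; metabolically active cells were measured by CellTiter-Glo luminescence. Final concentrations spanned up to 46 µM (MIPE, 11-point) or 0.59 nM-46 µM (NPC, 8-point) in primary screens, 11-point in follow-ups.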

Measured: Potency

CCN(CC)CC1CCCCN1CC(=O)N1c2ccccc2C(=O)Nc2cccnc21 (centres undefined)
inactive: all assays above

CC1(C)[C@@H](OC(=O)CCC(=O)O)CC[C@]2(C)[C@H]3C(=O)C=C4[C@@H]5C[C@@](C)(C(=O)O)CC[C@]5(C)CC[C@@]4(C)[C@]3(C)CC[C@@H]12
not listed: [13]
inactive: all other assays above

CC[N+](CC)(CC(=O)Nc1c(C)cccc1C)Cc1ccccc1
not listed: [13]
inactive: all other assays above

CC(=O)OCC(COC(C)=O)OC(C)=O
inactive: all assays above

COC(=O)c1cccnc1
not listed: [10]
inactive: all other assays above

Nc1ncnc2c1ncn2[C@@H]1O[C@H](COP(=O)(O)O)[C@@H](O)[C@H]1O
not listed: [15]
inactive: all other assays above

Cc1ccccc1N=Nc1ccc(N=Nc2c(O)ccc3ccccc23)c(C)c1
inactive: all assays above

C/C=C1\[C@H]2C=C(C)C[C@]1(N)c1ccc(=O)[nH]c1C2
inactive: all assays above

CCCC(O)C(CC)CO (centres undefined)
not listed: [7]
inactive: all other assays above

C=CCN1C[C@H](C(=O)N(CCCN(C)C)C(=O)NCC)C[C@@H]2c3cccc4[nH]cc(c34)C[C@H]21
not listed: [7] | [10] | [13]
inactive: all other assays above

Cc1c(NC(=O)c2cccnc2)c(=O)n(-c2ccccc2)n1C
not listed: [9] | [16]
inactive: all other assays above

CCOC(=O)[C@H](CCc1ccccc1)N[C@@H](C)C(=O)N1CCC[C@H]1C(=O)O
not listed: [7] | [12]
inactive: all other assays above

O=C(CN1CCNCC1)NC1CCCCC1
not listed: [7]
inactive: all other assays above

C1CCN2C[C@@H]3C[C@@H](CN4CCCC[C@@H]34)[C@H]2C1
not listed: [7]
inactive: all other assays above

NC(N)=NS(=O)(=O)c1ccc(N)cc1
not listed: [7] | [10]
inactive: all other assays above

O=C(OOC(=O)c1ccccc1)c1ccccc1
not listed: [10]
inactive: all other assays above

CC(=O)N1C[C@H](O)C[C@H]1C(=O)O
not listed: [7] | [10]
inactive: all other assays above

O=c1[nH]c(=O)c2ccccc2o1
not listed: [7] | [13]
inactive: all other assays above

Cc1cc(C)nc(NS(=O)(=O)c2ccc(N)cc2)n1
not listed: [6]
inactive: all other assays above

C=CCNC(N)=S
not listed: [10]
inactive: all other assays above

Cc1c(NC(C)C)c(=O)n(-c2ccccc2)n1C
not listed: [10] | [15]
inactive: all other assays above

C=CCOc1ccccc1OCC(O)CNC(C)C (centres undefined)
not listed: [7] | [13]
inactive: all other assays above

CC(N)CCCC(C)(C)O (centres undefined)
not listed: [10] | [13]
inactive: all other assays above

OCCN1C[C@H](O)[C@@H](O)[C@H](O)[C@H]1CO
not listed: [7]
inactive: all other assays above

Cc1cccc(Nc2ccccc2C(=O)O)c1C
not listed: [10] | [11] | [13] | [15] | [16]
inactive: all other assays above

CCCCCCCCCCCCCCCCN
not listed: [10]
inactive: all other assays above

Cc1ccc(C(C)C)c(O)c1
not listed: [7]
inactive: all other assays above

CCN(CC)CCOC(=O)C(c1ccccc1)c1ccccc1
not listed: [10] | [13]
inactive: all other assays above

COc1ccc(C(=O)N2CCN(CC(=O)N3CCOCC3)CC2)cc1
not listed: [10]
inactive: all other assays above

CC(=O)Nc1ccccc1
not listed: [7]
inactive: all other assays above

CCCCCCCCCCCCCCCCC(C(=O)O)C(O)(CC(=O)O)C(=O)O (centres undefined)
not listed: [9] | [10] | [13]
inactive: all other assays above

NNC(=O)CP(=O)(c1ccccc1)c1ccccc1
not listed: [7]
inactive: all other assays above

O=C(O)c1ccccc1C(=O)Nc1ccc(S(=O)(=O)Nc2nccs2)cc1
not listed: [7] | [10] | [11]
inactive: all other assays above

Cc1cc(C)c(NC(=O)CN(CC(=O)O)CC(=O)O)c(C)c1Br
not listed: [7] | [13]
inactive: all other assays above

CN[C@@H]1[C@@H](O)[C@@H](O[C@@H]2[C@H](O)[C@H](O[C@H]3OC(CN)=CC[C@H]3N)[C@@H](N)C[C@H]2N)OCC1(C)O (some centres undefined)
not listed: [7] | [13]
inactive: all other assays above

CN(C/C=C/C#CC(C)(C)C)Cc1cccc2ccccc12
not listed: [8] | [10] | [11] | [13] | [15]
inactive: all other assays above

Cc1cc(=O)[nH]c(=S)[nH]1
not listed: [7] | [15] | [16]
inactive: all other assays above

OCC(O)CS (centres undefined)
not listed: [7] | [13]
inactive: all other assays above

CCCCCOC(=O)Nc1nc(=O)n([C@@H]2O[C@H](C)[C@@H](O)[C@H]2O)cc1F
not listed: [7] | [16]
inactive: all other assays above

CC(CSC(=O)c1ccccc1)C(=O)N1C[C@@H](Sc2ccccc2)C[C@H]1C(=O)O (some centres undefined)
not listed: [7]
inactive: all other assays above

O=C(O)c1ccc(OCCCOc2ccc(C(=O)O)cc2)cc1
not listed: [7]
inactive: all other assays above

CN1C(C)(C)CCCC1(C)C
not listed: [7] | [10] | [16]
inactive: all other assays above

Nc1ncnc(Nc2ccccc2)n1
not listed: [7] | [13] | [16]
inactive: all other assays above

CCCNC(C)(C)COC(=O)c1ccccc1
not listed: [7] | [11] | [16]
inactive: all other assays above

CC(CN(C)C)C(C)(O)Cc1ccc(Cl)cc1 (centres undefined)
not listed: [10]
inactive: all other assays above

COc1ccccc1Oc1c(NS(=O)(=O)c2ccc(C(C)(C)C)cc2)nc(-c2ncccn2)nc1OCCO
not listed: [8] | [10] | [13]
inactive: all other assays above

CC[C@]12CCCN3CCc4c(n(c5ccccc45)[C@@](O)(C(=O)OC)C1)[C@@H]32
not listed: [5]
inactive: all other assays above

CCCCOC(=O)c1ccc(N)cc1
not listed: [5] | [13]
inactive: all other assays above

O=C(O)c1ccc[n+]([O-])c1
not listed: [5] | [13]
inactive: all other assays above

CCS(=O)(=O)CCn1c([N+](=O)[O-])cnc1C
not listed: [5]
inactive: all other assays above

Cc1onc(-c2ccccc2)c1-c1ccc(S(N)(=O)=O)cc1
not listed: [5] | [10]
inactive: all other assays above

O=C(O)C(S)C(S)C(=O)O (centres undefined)
not listed: [5]
inactive: all other assays above
